From PubChem BioAssay (NCATS)
Activity calls are given as the source filed them. Calls come from the whole dose curve; as a rule, active = well fitted curve in the direction sought with a large enough effect; inconclusive = small, poorly fitted or top-dose-only effect, or effect the other way, or another doubt; inactive = no such curve, though single readings can be large or run the other way.

What follows are molecules tested against Beta-2 adrenergic receptor (Homo sapiens) (UniProt P07550) (assay: qHTS validation assay of beta-arrestin-biased ligands of beta2-adrenergic receptor (AID 485366)). Settings: cell-based beta-arrestin recruitment to ADRB2, qHTS; series mostly up to 46.1 µM.
Beta-2 adrenergic receptor (Homo sapiens), sequence (P07550 whole entry, looked up): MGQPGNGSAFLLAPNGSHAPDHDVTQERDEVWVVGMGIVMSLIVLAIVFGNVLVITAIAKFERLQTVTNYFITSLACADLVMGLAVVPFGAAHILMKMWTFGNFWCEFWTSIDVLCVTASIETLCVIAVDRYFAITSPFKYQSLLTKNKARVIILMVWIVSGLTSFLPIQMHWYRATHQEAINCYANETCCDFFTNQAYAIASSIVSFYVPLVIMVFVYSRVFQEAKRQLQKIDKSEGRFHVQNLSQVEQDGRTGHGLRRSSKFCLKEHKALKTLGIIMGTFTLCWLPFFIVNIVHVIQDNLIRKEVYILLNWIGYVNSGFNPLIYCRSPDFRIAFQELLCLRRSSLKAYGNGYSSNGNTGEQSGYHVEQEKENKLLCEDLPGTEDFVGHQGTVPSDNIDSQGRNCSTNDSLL
Excerpt: NIH Molecular Libraries Probe Production Network [MLPCN]
NIH Chemical Genomics Center [NCGC]
PI: Bryan Roth and Bob Lefkowitz
The concept of biased agonism is an emerging concept of molecular pharmacology which proposes that seven transmembrane receptors (7TMRs) or G protein-coupled receptors (GPCRs), exist in multiple signaling conformations and complexes and that ligands (either agonists or antagonists) can induce signaling biased responses for distinct signal transduction cascades.
Furthermore, accumulating evidence over the last decade has drawn attention to a novel function of beta-arrestins as signal transducers that scaffold various signaling molecules upon activation of 7TMRs. […] This beta-arrestin-biased signaling presumably leads to distinct physiological outcomes from those by G protein activation.
Additionally, the active receptor conformations which […] on this beta-arrestin signaling are likely different from those activating G protein signaling
The goal of this screening project will be to discover and optimize novel beta-arrestin-biased ligands for beta2-AR signaling. A luminescent cell-based assay for beta2-AR-mediated agonism, known as the Tango assay, has been validated in which ligand binding of a recombinant beta2-AR and subsequent recruitment of a recombinant beta-arrestin lead to the release of the transcriptional activator tTA, which upregulates transcription of a tTA-responsive luciferase gene. […] Compounds were screened as a concentration-titration series that ranged from 46 microM to 0.6 nM.
NCGC Assay Protocol Summary:
Tango cells were dispensed into white, solid, tissue-culture-treated 1536-well plates at 1500 cells/well in DMEM, containing 1% fetal bovine serum (FBS). Then, 23 nL of compounds or DMSO were delivered to each well using a pin tool. Plates were incubated at 37 degrees C, 5% CO2 for 18 hr. Then 2.5 uL luminescent substrate mix (in-house prepared: 150 mM Tris-Cl, pH 7.6, 3 mM MgCl2, 1% Triton X-100, 5 mM DTT, 0.5 mM CoA, 0.15 mM ATP, 0.44 mM D-luciferin, final concentrations) was added to each well. Plates were then incubated for 15 minutes at room temperature, and subsequently measured on a ViewLux plate reader for luminescent signal using a clear filter with a 10 second exposure and 2x binning. The %Activity was determined from the corrected luminescence values.
Concentration-response curves were fitted to the signals arising from the resulting luminescence. The concentration-effect curves were then classified based on curve quality (r2), response magnitude and degree of measured activity, and compounds were subsequently categorized based on their curve class.
Keywords: biased agonism, beta2-AR, beta-arrestin, GPCR, 7TMR, Tango, luminescence, MLSMR, MLPCN, NIH Roadmap, qHTS, NCGC

| SMILES | outcome |
| --- | --- |
| C=CCN1CCC23c4c5ccc(O)c4O[C@H]2C(=O)CC[C@@]3(O)C1C5 (stereo not given in full) | inactive |
| Oc1ccc2c3c1O[C@H]1c4oc5ccccc5c4C[C@@]4(O)C(C2)N(CC2CC2)CCC314 (stereo not given in full) | inactive |
| C[C@H](N)Cc1cccc(C(F)(F)F)c1 | inactive |
| N[C@@]1(C(=O)O)CC[C@@H](C(=O)O)C1 | inactive |
| Cc1c2ccncc2c(C)c2c1[nH]c1ccccc12 | inactive |
| C[N+](C)(C)CC#CCOC(=O)Nc1cccc(Cl)c1 | inactive |
| O=C1C=CC(=O)C=C1 | inactive |
| CCS(=O)(=O)Nc1cccc(C(=C2CCCCC2)c2cnc[nH]2)c1 | inactive |
| O=c1c2ccccc2[se]n1-c1ccccc1 | inactive |
| NNC(=O)c1ccc(O)cc1 | inactive |
| CCn1cnc2c(Nc3cccc(Cl)c3)nc(N[C@@H]3CCCC[C@@H]3N)nc21 | inactive |
| NCC(O)c1cc(O)c(O)cc1F (stereo not given) | inactive |
| CCN1C[C@@]2(COC)C3[C@@H](OC)C4[C@@H]1C3([C@@H]1C[C@]3(O)[C@H](OC(=O)c5ccccc5)[C@@H]1[C@]4(OC(C)=O)[C@@H](O)[C@@H]3OC)[C@H](OC)C[C@H]2O | inactive |
| CC(=O)NBr | inactive |
| NC(CCCCCP(=O)(O)O)C(=O)O (stereo not given) | inactive |
| CN1CCC(c2c[nH]c3ccc(O)cc23)CC1 | inactive |
| C[C@]12Cc3cn4c(nc3C=C1CCC1C2CC[C@@]2(C)[C@H]1CC[C@@]2(O)C#N)nc1ccccc14 (stereo not given in full) | inactive |
| Cc1cc([C@@H]2CCCN2C)on1 | inactive |
| c1ccc2cc(CC3=NCCN3)ccc2c1 | inactive |
| NC(=O)c1cc(N2CC2)c([N+](=O)[O-])cc1[N+](=O)[O-] | inactive |

| SMILES | outcome |
| --- | --- |
| NCC(CP(=O)(O)O)c1ccc(Cl)cc1 (stereo not given) | inactive |
| CN1CC[C@@]2(C)c3cc(OC(=O)Nc4ccccc4)ccc3N(C)[C@@H]12 | inactive |
| C[C@@H]1O[C@@H](O[C@H]2C[C@@H](O)[C@]3(CO)[C@@H]4C(CC[C@]3(O)C2)[C@@]2(O)CC[C@H]([C@@H]3COC(=O)C3)[C@@]2(C)C[C@H]4O)[C@H](O)[C@H](O)[C@H]1O (stereo not given in full) | inactive |
| CN1C2CCC1CC(OC(c1ccccc1)c1ccccc1N)C2 (stereo not given) | inactive |
| O=[N+]([O-])/C=C/c1ccc2c(c1)OCO2 | inactive |
| N=C(N)c1ccc(CS(=O)(=O)F)cc1 | inactive |
| Cc1sc2ccccc2c1CC1=NCCN1 | inactive |
| C[C@@H]1O[C@H](C[N+](C)(C)C)CS1 | inactive |
| CCCN1CC[C@@H]2c3cc(O)ccc3CC[C@@H]21 | inactive |
| c1ccc2c(c1)[I+]c1ccccc1-2 | inactive |
| NC(Cc1ccc(N(CCCl)CCCl)cc1)C(=O)O (stereo not given) | inactive |
| CCCCCCCCCCCCCC(=O)O[C@@H]1[C@@H](C)[C@@]2(O)[C@@H](C=C(CO)C[C@@]3(O)C(=O)C(C)=C[C@@H]23)C2C(C)(C)[C@@]21OC(C)=O (stereo not given in full) | inactive |
| COc1ccc2c(c1)c(CCN1CCOCC1)c(C)n2C(=O)c1cccc(Cl)c1Cl | inactive |
| CC(C)(C)c1cc(C=C(C#N)C#N)cc(C(C)(C)C)c1O | inactive |
| Nc1ccc(CCN2CCN(c3cccc(C(F)(F)F)c3)CC2)cc1 | inactive |
| OC1CCCCC1N1CCC(c2ccccc2)CC1 (stereo not given) | inactive |
| CCCN(CCC)[C@H]1CCc2c(F)ccc(O)c2C1 | inactive |
| C[N+]1(C)CCOC(O)(c2ccc(-c3ccc(C4(O)C[N+](C)(C)CCO4)cc3)cc2)C1 (stereo not given) | inactive |
| COc1ccc2c(c1)C13CCCCC1C(C2)N(C)CC3 (stereo not given) | inactive |
| N[C@@H](CCl)C(=O)O | inactive |
